According to article PMC5540273 (PLoS ONE, 2017):

How the values were obtained:
Settings in all cases: concentration: 1 μM,replicates: in singlicate; n = 1
FGFR1 = test system: FGFR1
FGFR2 = test system: FGFR2
FGFR3 = test system: FGFR3
FGFR4 = test system: FGFR4
FGR = test system: FGR
FLT1 = test system: FLT1
FLT3-autoinhibited = test system: FLT3-autoinhibited
FLT3 = test system: FLT3
FLT4 = test system: FLT4
FRK = test system: FRK
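Note: KINOMEscan kinase panel screen.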

| SMILES | %Inh (FGFR1) [%] | %Inh (FGFR2) [%] | %Inh (FGFR3) [%] | %Inh (FGFR4) [%] | %Inh (FGR) [%] | %Inh (FLT1) [%] | %Inh (FLT3-autoinhibited) [%] | %Inh (FLT3) [%] | %Inh (FLT4) [%] | %Inh (FRK) [%] |
| --- | --- | --- | --- | --- | --- | --- | --- | --- | --- | --- |
| C[C@@H](Oc1cc(-n2cnc3ccc(-c4ccncc4)cc32)sc1C(N)=O)c1ccccc1Cl [GSK483724] | 11 | 6 | 29 | 15 | 27 | 35 | 6 | 53 | 37 | 14 |
| O=C(NOCC1CC1)c1cc(Br)c(F)c(F)c1Nc1ccc(I)cc1Cl | 0 | 1 | 0 | 0 | 0 | 0 | 0 | 0 | 0 | 0 |
| CCNCC(Cc1ccccc1)NC(=O)c1cc(Br)c(-c2ccnc3[nH]ccc23)s1.Cl.Cl (stereo not drawn) [GSK1383280] | 88 | 81 | 61 | 68 | 22 | 54 | 9 | 69 | 49 | 17 |
| CC(C(=O)NC1CCN(c2ccnc(Nc3ccc(F)cc3)n2)C1)c1ccc(Cl)cc1 (stereo not drawn) [GSK1379713] | 0 | 11 | 9 | 0 | 0 | 33 | 0 | 8 | 0 | 0 |
| Cc1ccn2nc(-c3ccc(F)cc3)c(-c3ccncc3)c2c1.Cl [GW457859] | 0 | 85 | 4 | 0 | 0 | 15 | 14 | 0 | 0 | 0 |
| C[C@@H](Oc1cc(-n2cnc3cc(-c4ccncc4)ccc32)sc1C(N)=O)c1ccccc1Cl [GSK479719] | 46 | 57 | 71 | 34 | 40 | 54 | 24 | 97.3 | 97.1 | 15 |
| CN1CCN(CCCNc2nccc(-c3c(-c4ccc(F)cc4)nn4cc(C(N)=O)ccc34)n2)CC1 [GW622475] | 28 | 0 | 8 | 0 | 0 | 54 | 1 | 10 | 28 | 0 |
| COc1cccc(CNC(=O)NC2CCN(c3ccnc(Nc4cc(OC)c(OC)c(OC)c4)n3)C2)c1 (stereo not drawn) [GSK1379765] | 0 | 49 | 23 | 2 | 18 | 26 | 14 | 47 | 23 | 21 |
| CC(C)c1nc(-c2cccc(NS(=O)(=O)c3ccccc3)c2)c(-c2ccnc(Nc3ccc4c(c3)CN(C)CC4)n2)s1 [GSK1649598] | 68 | 6 | 35 | 0 | 97.4 | 98.2 | 40 | 90.3 | 99.6 | 98.2 |
| CN1CCN(CCNc2nc3cc(Oc4ccc(NC(=O)Nc5cc(C(F)(F)F)ccc5F)cc4)ccc3[nH]2)CC1.Cl.Cl [GW768504] | 6 | 0 | 0 | 0 | 0 | 90.7 | 0 | 98.1 | 49 | 69 |
| C[C@@H]1CCN(C(=O)N2CCCC2)C[C@@H]1N(C)c1ncnc2[nH]ccc12 | 13 | 9 | 20 | 3 | 29 | 21 | 18 | 38 | 6 | 0 |
| CC(C)S(=O)(=O)N1CCN(Cc2ccc3c(c2)nc(NC(=O)c2ccsc2)n3C[C@H](O)c2ccccc2)CC1 [GW635815] | 12 | 16 | 0 | 8 | 74 | 71 | 90.4 | 98 | 0 | 3 |
| Cl.Cl.NC[C@H](CC1CCCCC1)NC(=O)c1ccc(-c2ccnc3[nH]ccc23)s1 [GSK1581428] | 26 | 0 | 6 | 0 | 25 | 42 | 26 | 91.9 | 13 | 10 |
| Cc1cccc2c(-c3ccncc3)c(-c3ccc(F)cc3)nn12.Cl [GW461487] | 0 | 33 | 4 | 9 | 2 | 8 | 0 | 0 | 0 | 0 |
| CCn1c(-c2nonc2N)nc2cncc(CNC3CCNCC3)c21.Cl [SB-747651] | 0 | 0 | 5 | 6 | 1 | 8 | 3 | 0 | 10 | 0 |
| C[C@@H](Oc1cc(-n2cnc3cc(-c4cnn(C)c4)ccc32)sc1C(N)=O)c1ccccc1Cl [GSK580432] | 91.9 | 89 | 92.7 | 38 | 72 | 87 | 28 | 99.4 | 99.8 | 12 |
| CS(=O)(=O)Nc1ccc(-c2ccnc3[nH]ccc23)cc1 [GSK993273] | 29 | 20 | 4 | 8 | 16 | 56 | 10 | 74 | 28 | 0 |

| SMILES | %Inh (FGFR1) [%] | %Inh (FGFR2) [%] | %Inh (FGFR3) [%] | %Inh (FGFR4) [%] | %Inh (FGR) [%] | %Inh (FLT1) [%] | %Inh (FLT3-autoinhibited) [%] | %Inh (FLT3) [%] | %Inh (FLT4) [%] | %Inh (FRK) [%] |
| --- | --- | --- | --- | --- | --- | --- | --- | --- | --- | --- |
| CN(c1ccc2c(c1)nc(NCc1ccc(F)cc1)n2C)c1ccnc(Nc2ccc(CS(C)(=O)=O)cc2)n1.Cl [GW813244] | 75 | 59 | 21 | 22 | 28 | 98.9 | 1 | 98.3 | 99.9 | 77 |
| Cc1ccc(Nc2ccnc(Nc3ccc4c(c3)CS(=O)(=O)C4)n2)cc1O.Cl [GW579362] | 84 | 79 | 73 | 41 | 97 | 99.6 | 92.7 | 99 | 100 | 99.1 |
| N#Cc1cccc(C(=O)NC2CCN(c3ccnc(Nc4ccc(F)cc4)n3)C2)c1 (stereo not drawn) [GSK1379708] | 7 | 0 | 0 | 1 | 18 | 20 | 0 | 0 | 20 | 6 |
| CCOC(=O)N1CCC(n2cnc(-c3ccc(F)cc3)c2-c2ccnc(N)n2)CC1 [SB-219952] | 0 | 12 | 12 | 0 | 0 | 33 | 14 | 24 | 0 | 2 |
| COc1cc2nccc(Nc3ccc(Oc4ccccc4)cc3)c2cc1OC.Cl [GI261656] | 0 | 0 | 1 | 0 | 95.5 | 20 | 0 | 69 | 50 | 66 |
| CC(=O)Nc1nc2cnc(Nc3cc(NC(=O)c4cccc(CC(C)(C)C#N)c4)ccc3C)nc2s1 | 0 | 1 | 4 | 0 | 24 | 3 | 0 | 8 | 73 | 83 |
| O=C(Nc1n[nH]c2cc(-c3ccco3)ccc12)C1CC1 [SB-737447] | 14 | 0 | 6 | 0 | 0 | 0 | 4 | 59 | 0 | 0 |
| Cn1ccc2ncnc(Oc3ccc(NC(=O)Nc4cccc(C(F)(F)F)c4)c(F)c3)c21 | 0 | 14 | 5 | 3 | 3 | 98.9 | 38 | 98 | 99.9 | 85 |
| CCN1CCN(CCCC(=O)Nc2n[nH]c3nc(-c4ccc(O)cc4)c(Br)cc23)CC1 [SB-731579] | 0 | 0 | 0 | 0 | 0 | 0 | 0 | 61 | 0 | 0 |
| NC(=O)Nc1sc(-c2ccc(F)cc2)cc1C(N)=O [GW789449] | 36 | 7 | 10 | 0 | 45 | 28 | 5 | 50 | 31 | 0 |
| CNC(=O)c1ccccc1Nc1nc(Nc2cccc(CS(C)(=O)=O)c2)ncc1C.O=CO [GSK1520489] | 99.9 | 99.3 | 99.8 | 94.6 | 99.2 | 98.2 | 89 | 99.1 | 100 | 98.2 |
| COC(=O)c1cccc(NC(=O)NC2CCN(c3ccnc(Nc4cc(OC)c(OC)c(OC)c4)n3)C2)c1 (stereo not drawn) [GSK1379767] | 0 | 0 | 32 | 0 | 25 | 13 | 4 | 33 | 14 | 17 |
| O=C(NCC1CC1)c1ccc(-c2cc(C(=O)NC3CC3)ccc2F)cc1 [GW810445] | 0 | 0 | 0 | 0 | 0 | 0 | 0 | 12 | 0 | 2 |
| O=C1NCCc2[nH]c(-c3ccncc3)cc21 | 0 | 4 | 10 | 0 | 20 | 6 | 12 | 0 | 0 | 0 |
| OCCn1cc(-c2cnc3nnn(Cc4ccc5ncccc5c4)c3n2)cn1 | 0 | 0 | 0 | 0 | 5 | 0 | 0 | 0 | 0 | 0 |
| Cc1ccc(CC(=O)N2CCc3cc(-c4cn(C)c5ncnc(N)c45)ccc32)cc1 [GSK2634758] | 14 | 14 | 2 | 0 | 37 | 32 | 0 | 40 | 0 | 0 |
